Source: PubChem (National Center for Advancing Translational Sciences (NCATS))
Compounds with a hit are over-represented: about 1.2% of the library has one in this group of screens.
IDH1 R132H inh: qHTS for Inhibitors of mutant isocitrate dehydrogenase 1 (IDH1): qHTS | IDH1-R132H enzyme, NADPH consumption, diaphorase/resazurin fluorescence | Potency, µM (highest dose often 76.6 µM), hits mostly inhibitors | actives 0.093% (n = 390,000) | AID 602179, 2012 | Isocitrate dehydrogenase [NADP] cytoplasmic (Homo sapiens), O75874; note: nearly all actives have a fitted effect of over 65% in size
Target sequence (O75874 whole entry R132H, stated change not applied): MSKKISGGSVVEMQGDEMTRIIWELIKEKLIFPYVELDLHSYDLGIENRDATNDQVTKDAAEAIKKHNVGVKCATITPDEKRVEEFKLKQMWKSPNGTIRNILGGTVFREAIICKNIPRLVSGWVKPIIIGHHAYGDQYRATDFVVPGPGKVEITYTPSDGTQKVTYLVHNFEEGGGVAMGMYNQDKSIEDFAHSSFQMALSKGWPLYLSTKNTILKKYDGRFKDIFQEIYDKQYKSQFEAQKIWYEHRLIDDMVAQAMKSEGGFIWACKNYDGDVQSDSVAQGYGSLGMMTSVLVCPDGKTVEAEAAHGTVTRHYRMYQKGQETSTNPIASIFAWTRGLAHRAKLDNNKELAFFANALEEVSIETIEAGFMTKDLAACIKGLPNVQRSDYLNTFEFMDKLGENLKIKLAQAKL
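IDH1-R132H (0.5 ug/mL) preincubated 30 min with compound, then NADPH (0.016 mM) and alpha-KG (2 mM) added; 80 min at RT, pH 7.5. Remaining NADPH coupled via diaphorase/resazurin to fluorescence (540/590 nm); concentration-response curves normalized to no-enzyme control.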
GLS inhibitor: qHTS for Inhibitors of Glutaminase (GLS); GLS enzymatic activity, qHTS titration; Potency, µM (doses to about 45.5 µM), usual class: inhibitors; actives 0.21% (n = 410,000); Glutaminase kidney isoform, mitochondrial (Homo sapiens), O94925
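Read-out is an Amplex red fluorescence increase coupled through glutamate oxidase and HRP, measured before and after 30 min room-temperature incubation. hKGA is in 45 mM KH2PO4 (pH 8.2) with 0.02% Tween-20; glutamine added as 1mM solution.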
rTrxR1 inhibitor: qHTS Assay for Inhibitors of Mammalian Selenoprotein Thioredoxin Reductase 1 (TrxR1): qHTS; recombinant rTrxR1, NADPH fluorescence consumption, selenite substrate; Potency, µM (highest dose often 114 µM), hits mostly inhibitors; Thioredoxin reductase 1, cytoplasmic (Rattus norvegicus), O89049; actives 1% (n = 390,000); note: nearly all actives have a fitted effect of over 65% in size
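Rat TrxR1 (90 nM in the dispensed reagent) was pre-reduced with 400 uM NADPH for 5 min at room temperature, then incubated with compound for 15 min. After 400 uM selenite was added, NADPH fluorescence (Ex 340/Em 450 nm) was followed for 8 min.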
TrxR1 substrate: qHTS Assay for Substrates of Mammalian Selenoprotein Thioredoxin Reductase 1 (TrxR1): qHTS | actives 0.01% (n = 390,000) | Thioredoxin reductase 1, cytoplasmic (Rattus norvegicus), O89049 | AID 588456, 2011 | purified TrxR1 substrate turnover, NADPH consumption readout | Potency, µM (highest dose often 114 µM); note: nearly all actives have a fitted effect of over 50% in size
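Rat TrxR1, dispensed at 90 nM, was prereduced with 400 uM NADPH (final) for 5 min at ~22 deg C, then incubated with compound 15 min before 400 uM selenite. A first-read NADPH fluorescence drop versus no-compound background flagged substrates.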
A number is an active result; - = inactive; ? = inconclusive; . = no result shown; ! = not confirmed by another sample; [ ] = another dose, or the depositor's remark. Calls come from the whole dose curve; as a rule, active = well fitted curve in the direction sought with a large enough effect; inconclusive = small, poorly fitted or top-dose-only effect, or another doubt; inactive = no such curve, though single readings can be large; an effect the other way counts as inactive or inconclusive.

SMILES | IDH1 R132H inh | GLS inhibitor | rTrxR1 inhibitor | TrxR1 substrate
Cc1cccc(C(=O)Nc2cccc3cccnc23)c1 | - | - | - | -
COc1ccc(-c2nn(CCC#N)cc2C=C(C#N)C#N)cc1 | - | - | ? | -
C=CCn1c(SCC(=O)N(CC)C2CCS(=O)(=O)C2)nc2scc(-c3ccccc3)c2c1=O (stereo not drawn) | - | - | 45µM | -
CCOC(=O)CCS(=O)(=O)c1nc(-c2ccccc2)cc(C(F)(F)F)n1 | - | - | 15.8µM | -
Cc1cc(C)c(S(=O)(=O)NCC(c2cccs2)S(=O)(=O)c2ccccc2)c(C)c1 (stereo not drawn) | - | - | 2.51µM | -
O=[n+]1c2c(n([O-])c3cc(Br)ccc31)CCCC2 | - | - | - | -
Cc1ccc(N(CC(=O)Nc2ccc(Br)c(C)c2)S(=O)(=O)c2cccs2)cc1 | - | - | - | -
O=C(CSc1nnc(CNC(=O)c2cccc(F)c2)n1-c1ccccc1)Nc1ccccc1F | - | - | - | -
Cc1cc(CNC(=O)C2CCC(=O)N(Cc3cccc(C(F)(F)F)c3)C2)no1 (stereo not drawn) | - | - | - | -
COc1cc(N=c2ssnc2Cl)c(OC)cc1Cl | 46µM | 16µM! | ? | -
O=S(=O)(O)c1ccc2c(N=Nc3ccc(S(=O)(=O)O)c4ccccc34)c(O)c(S(=O)(=O)O)cc2c1 | . | - | 70.8µM | -
CCOc1ccc(C(c2c(O)nc(SC)[nH]c2=O)c2c(O)nc(SC)[nH]c2=O)cc1 | - | - | 28.2µM | -
O=C(O)c1ccc(NC(=O)c2cc3c([nH]c2=O)CCCC3=O)cc1 | . | . | - | -
COCCN1CCn2c(nc3cc(NC(=O)c4cccs4)ccc32)C1 | - | - | 45µM | -
Cc1ccc(-n2nc(C)c3c(C)cc(=O)n(CC(=O)Nc4cc(Cl)ccc4C)c32)cc1 | - | - | - | -
O=C(NC1CCC(O)CC1)c1ccc(-c2ccc([N+](=O)[O-])cc2)o1 (stereo not drawn) | - | - | 3.2µM | -
CCOC(=O)c1c(NC(=O)CSc2nc(-c3ccc(OC)cc3)cc(C(F)(F)F)n2)sc(C)c1C | - | - | - | -
O=C(OCc1ccc([N+](=O)[O-])cc1Cl)c1cnccn1 | - | - | 22µM | -
Cc1ccc(-c2nn(CCC#N)cc2C=C(C#N)C#N)cc1 | - | - | 7.94µM | -
O=[N+]([O-])c1cccc(N/N=C/c2cccc(O)c2O)c1 | - | 7.9µM | - | -
COc1ccccc1Nc1ccc2c(O)cc(S(=O)(=O)O)cc2c1 | - | 2.2µM | ? | -
Cc1ccc(Cc2ccccc2C(=O)O)cc1 | - | - | -[11.4 µM] | -[11.4 µM]
COc1ccc(/[N+]([O-])=C/c2ccco2)cc1 | - | - | 56µM | -
CCC[C@H](N[C@@H](C)C(=O)N1[C@@H]2CCCC[C@H]2C[C@H]1C(=O)O)C(=O)OCC | . | - | . | .
O=C(CC(C(=O)O)n1ccnc1)c1ccc(Cl)cc1 (stereo not drawn) | . | . | 1.8µM | -
SMILES | IDH1 R132H inh | GLS inhibitor | rTrxR1 inhibitor | TrxR1 substrate
CCOC(=O)N1CCN(C(=O)c2ccc3c(c2)NC(=O)/C(=C\c2ccc(OC)c(OC)c2)S3)CC1 | - | - | 25µM | -
O=C(N/N=C/C=C/c1ccco1)c1ccncc1 | - | - | 40µM | -
COc1ccc(COC[C@H](C)[C@H](O)[C@@H](C)[C@H]2OC(=O)[C@@H]2C)cc1 | - | ? | 7.94µM! | -
COc1cccc(NC(=O)c2ccc(-c3nc(COc4ccccc4)c(C)o3)cc2)c1 | - | - | - | -
CC(=O)Oc1ccccc1C(=O)C=Cc1cccc([N+](=O)[O-])c1 | - | - | 25.1µM | -
CCOc1ccccc1NC(=O)CSc1ccc(-c2ccco2)nn1 | - | - | 35µM | -
Nc1cc([N+](=O)[O-])ccc1O | - | - | - | -
C#CCN(Cc1ccc(OC)cc1)S(=O)(=O)C=C | . | . | - | -
N[C@@H](C(=O)N[C@H]1C(=O)N2C(C(=O)O)=C(Cl)CC[C@H]12)c1ccccc1 | . | - | . | .
CN1CCc2nc(SCC(=O)Nc3ccc(OC(F)(F)F)cc3)c(C#N)c(-c3cccs3)c2C1 | - | - | 10µM | -
Cc1cccc(N2CCn3c2nc2c3c(=O)n(CCCc3ccccc3)c(=O)n2C)c1 | - | - | - | -
Cc1cc(C)c2oc(-c3cccc(NC(=O)c4ccco4)c3)nc2c1 | - | - | - | -
COc1ccc(-c2c(C)nc(N)nc2-c2ccc(OC)cc2O)cc1 | - | - | - | -
Cc1ccc(N(C)S(=O)(=O)c2nnc(NC(=O)C3CCCCC3)s2)cc1 | - | - | - | -
COc1ccc(OC)c(NC(=O)c2nc(S(=O)(=O)Cc3ccc(F)cc3)ncc2Cl)c1 | - | - | 0.71µM | -
CSc1nnc(-c2ccccc2)c(-c2ccccc2)n1 | - | - | - | -
O=P(Cc1ccccc1)(c1ccccc1)c1ccccc1 | - | - | - | -
COc1ccc2[nH]cc(C(=O)CNc3nccs3)c2c1 | . | . | - | -
Cc1onc(-c2ccccc2Cl)c1C(=O)N[C@H]1C(=O)N2[C@H]1SC(C)(C)[C@H]2C(=O)O | . | - | . | .
Cc1oc(-c2cccc(Cl)c2)nc1CN1CCCC(C(=O)N2CCN(c3ccc(F)cc3)CC2)C1 (stereo not drawn) | - | - | - | -
CCN(CC)c1ccc(/C=C/c2sc3ccccc3[n+]2CCCCI)cc1 | . | . | ? | -
O=[N+]([O-])c1cccc2[nH]cnc12 | . | . | - | -
COc1cc(C(C[N+](=O)[O-])c2c(C)cc3ccccn23)ccc1O (stereo not drawn) | - | 7.94µM | - | -
Cc1cccc(-c2nc(SCc3cc(=O)c4c(C)cc(C)cc4[nH]3)n[nH]2)c1 | ? | - | - | -
COc1ccc(C2CC(c3cccs3)=NN2C(=O)CCl)cc1OC (stereo not drawn) | - | - | 7.94µM | -
SMILES | IDH1 R132H inh | GLS inhibitor | rTrxR1 inhibitor | TrxR1 substrate
Cc1ccc(-c2nnc(Nc3cccc(O)c3)c3ccccc23)cc1S(=O)(=O)N1CCCCC1 | - | - | - | -
CCCCCCC(=O)O[C@@H]1CC[C@H]2[C@@H]3CCc4cc(O)ccc4[C@H]3CC[C@]12C | . | - | . | .
COc1ccccc1CN1CC(C(=O)NCCc2ccc(C)o2)CCC1=O (stereo not drawn) | - | - | 50.1µM | -
O=C(NC1CCCCC1)Sc1ccc(Cl)cc1 | - | - | 17.8µM | -
COc1cc(OC)c(/C=C/c2nccc3ccccc23)c(OC)c1 | . | . | - | -
CN(C)/C=C1/C=C(c2ccccc2)OC1=O | - | - | 22.4µM | -
CCN1CCN(C(=O)N[C@H](C(=O)N[C@@H]2C(=O)N3[C@@H](C(=O)O)C(C)(C)S[C@@H]23)c2ccccc2)C(=O)C1=O | . | 25µM | . | .
Cc1cc(C)c2oc(-c3ccc(C)c(NC(=O)/C=C/c4ccco4)c3)nc2c1 | - | - | 3.2µM | -[11.4 µM]
